From PubChem BioAssay (EPA / NIEHS) come the findings set out here.

Test [1] can be described thus: CCTE_Padilla_ZF_144hpf_TERATOSCORE: (Legacy) CCTE's 144 Hour Post-fertilization zebrafish Assay Teratoscore, Padilla Lab (AID 2283679; active = hit-call score of the fitted dose curve at least 0.9, where 1 is the maximum; inactive = score below 0.9;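 as to AC50: zebrafish embryos with chorions exposed by immersion from 6-8 hpf to 5 dpf with daily renewal; teratogenicity score from eye scoring of death hatching and malformations at 144 hpf; higher score means more developmental defects relative to DMSO baseline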). The procedure, abridged:
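Larvae scored by eye at 144 hpf for death, hatching and malformations after a day in clean Hanks'. Before that, daily-renewed exposure at 80 uM (0.4% DMSO, 26C) from roughly 6-8 hpf through 5 dpf, 4 embryos per chemical.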

Read-out in test [2]: Cytochrome P450 3A4 (Homo sapiens) (UniProt P08684)
Put plainly: CLD_CYP3A4_6hr: CellzDirect (CLD) Gene Expression Assay for xenobiotic metabolism (CYP3A4) at 6 hours (AID 2283680). Summed up:
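CYP3A4 mRNA induction, 6 h after dosing of cultured primary human hepatocytes from two donors, read by quantitative nuclease protection (qNPA, chemiluminescence). Vehicle 0.2% DMSO as baseline; morphology-based cytotoxicity annotated yes/no.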

Read-out in test [3]: xenobiotic metabolism (CYP1A2), CYP1A2 (gene 1544)
Put plainly: CLD_CYP1A2_24hr: CellzDirect (CLD) Gene Expression Assay for xenobiotic metabolism (CYP1A2) at 24 hours (AID 2283683). Summed up:
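CYP1A2 mRNA induction measured by quantitative nuclease protection (chemiluminescent) in human primary hepatocytes 24 h after multi-concentration chemical dosing with daily fresh solutions. DMSO (0.2%) baseline; positive-direction fitting; morphology-based cytotoxicity noted.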

Read-out in test [4]: Glyceraldehyde-3-phosphate dehydrogenase (Homo sapiens) (UniProt P04406)
Put plainly: CLD_GAPDH_24hr: CellzDirect (CLD) Gene Expression Assay for Baseline Control (Glyceraldehyde 3-phosphate dehydrogenase) at 24 hours (AID 2283692). The procedure, abridged: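 GAPDH baseline-control readout: qNPA chemiluminescent mRNA signal in human primary hepatocytes harvested 24 h after daily dosing, normalised to 0.2% DMSO with positive fitting direction; cytotoxicity annotated by phase-contrast morphology.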

Read-out in test [5]: alkyl and aryl transferase (GSTA2), GSTA2 (gene 2939)
Kind of test: CLD_GSTA2_24hr: CellzDirect (CLD) Gene Expression Assay for alkyl and aryl transferase (GSTA2) at 24 hours (AID 2283693). Summed up: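 GSTA2 transcript levels were quantified by quantitative nuclease protection assay in primary human hepatocytes 24 h after daily dosing with fresh solutions at multiple concentrations; 0.2% DMSO vehicle as baseline, cytotoxicity flagged morphologically.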

Read-out in test [6]: sulfotransferase (SULT2A), SULT2A1 (gene 6822)
Kind of test: CLD_SULT2A_24hr: CellzDirect (CLD) Gene Expression Assay for sulfotransferase (SULT2A) at 24 hours (AID 2283694). Summed up: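 mRNA is measured by qNPA: probe hybridisation, S1 nuclease digestion, chemiluminescence, in lysates from human primary hepatocytes harvested 24 h after daily dosing. Vehicle was 0.2% DMSO. Phase-contrast microscopy flagged cytotoxicity (yes/no).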

Read-out in test [7]: ABC Transporter (ABCB1), ABCB1 (gene 5243)
Kind of test: CLD_ABCB1_48hr: CellzDirect (CLD) Gene Expression Assay for ABC Transporter (ABCB1) at 48 hours (AID 2283695). Summed up: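 ABCB1 mRNA was measured by quantitative nuclease protection assay (chemiluminescence) 48 h after dosing. Human hepatocyte cultures from two separate donors received fresh dosing solutions daily for two days, with 0.2% DMSO as vehicle. Positive-direction fit against DMSO.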

Read-out in test [8]: Cytochrome P450 2C19 (Homo sapiens) (UniProt P33261)
Put plainly: CLD_CYP2C19_48hr: CellzDirect (CLD) Gene Expression Assay for xenobiotic metabolism (CYP2C19) at 48 hours (AID 2283700).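 Also: fitted upward so actives raise CYP2C19 mRNA above the 0.2% DMSO vehicle.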 Summed up:
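CYP2C19 mRNA induction read by chemiluminescent quantitative nuclease protection assay after 48 h, with fresh compound added daily for two days to cultured human liver hepatocytes. Activity fitted upward against 0.2% DMSO vehicle.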

Read-out in test [9]: Glyceraldehyde-3-phosphate dehydrogenase (Homo sapiens) (UniProt P04406)
Put plainly: CLD_GAPDH_6hr: CellzDirect (CLD) Gene Expression Assay for Baseline Control (Glyceraldehyde 3-phosphate dehydrogenase) at 6 hours (AID 2283681).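 Also: active means increased signal relative to DMSO vehicle.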 Summed up: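 GAPDH baseline-control readout from qNPA (S1 nuclease digestion, probe hybridization, chemiluminescence) in lysates of cultured human hepatocytes harvested 6 h post-dosing. Chemicals tested at multiple concentrations versus 0.2% DMSO vehicle; microscopy-based cytotoxicity flagged yes/no.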

Read-out in test [10]: HMG-CoA synthase (HMGCS2), HMGCS2 (gene 3158)
Kind of test: CLD_HMGCS2_6hr: CellzDirect (CLD) Gene Expression Assay for HMG-CoA synthase (HMGCS2) at 6 hours (AID 2283682).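 Also: actives raise HMGCS2 transcript above the 0.2% DMSO vehicle baseline.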 Summed up: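 HMGCS2 transcript induction read by quantitative nuclease protection with chemiluminescence, 6 h after dosing of primary human hepatocytes. Baseline was 0.2% DMSO vehicle; phase-contrast morphology gave a yes/no cytotoxicity annotation.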

Read-out in test [11]: Cytochrome P450 2B6 (Homo sapiens) (UniProt P20813)
Put plainly: CLD_CYP2B6_24hr: CellzDirect (CLD) Gene Expression Assay for xenobiotic metabolism (CYP2B6) at 24 hours (AID 2283686). Summed up: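 qNPA chemiluminescent measurement of mRNA at 24 hours in human primary hepatocyte cultures from two donor preparations, with daily fresh dosing and 0.2% DMSO vehicle as baseline. Morphology-based cytotoxicity flagged yes/no.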

Read-out in test [12]: Cytochrome P450 3A4 (Homo sapiens) (UniProt P08684)
Kind of test: CLD_CYP3A4_48hr: CellzDirect (CLD) Gene Expression Assay for xenobiotic metabolism (CYP3A4) at 48 hours (AID 2283698). Summed up: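 CYP3A4 induction read by qNPA chemiluminescence after 48 h, with fresh dosing solutions on consecutive days, in cultured human hepatocytes (two donors). Vehicle 0.2% DMSO as baseline; microscopy-based cytotoxicity annotated yes/no alongside data.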

A short description of test [13]: CLD_ACTIN_6hr: CellzDirect (CLD) Gene Expression Assay for Baseline Control (Actin) at 6 hours (AID 2283676).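 Also: active means increased actin mRNA relative to DMSO vehicle.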 Summed up: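 Baseline actin transcript level measured by qNPA (S1 nuclease protection, chemiluminescence) in human hepatocyte cultures 6 h after chemical exposure; 0.2% DMSO vehicle as reference, cytotoxicity noted from morphology.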
Read-out in test [14]: ABC Transporter (ABCB1), ABCB1 (gene 5243)
Kind of test: CLD_ABCB1_24hr: CellzDirect (CLD) Gene Expression Assay for ABC Transporter (ABCB1) at 24 hours (AID 2283684). Summed up: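 ABCB1 mRNA induction versus 0.2% DMSO vehicle was read by qNPA chemiluminescence at 24 h. Cultured human hepatocytes from two donor preparations received daily fresh dosing, and phase-contrast cytotoxicity calls were annotated alongside the data.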

Read-out in test [15]: glucuronosyltransferase (UGT1A1), UGT1A1 (gene 54658)
Put plainly: CLD_UGT1A1_24hr: CellzDirect (CLD) Gene Expression Assay for glucuronosyltransferase (UGT1A1) at 24 hours (AID 2283696). The procedure, abridged: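 UGT1A1 transcript induction was measured by quantitative nuclease protection assay (chemiluminescence) in human hepatocyte cultures 24 h after daily fresh dosing, with 0.2% DMSO as vehicle and baseline.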

Read-out in test [16]: Cytochrome P450 2B6 (Homo sapiens) (UniProt P20813)
Put plainly: CLD_CYP2B6_48hr: CellzDirect (CLD) Gene Expression Assay for xenobiotic metabolism (CYP2B6) at 48 hours (AID 2283699).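 Also: actives raise transcript level above DMSO so potency reflects induction.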 Summed up:
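CYP2B6 transcript induction, read by quantitative nuclease protection (S1 digestion, chemiluminescent detection) 48 h after dosing, is fitted upward against 0.2% DMSO. Cultured human liver primary cells, two donor preparations, received fresh chemical daily over multiple concentrations.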

Read-out in test [17]: Cytochrome P450 2B6 (Homo sapiens) (UniProt P20813)
Put plainly: CLD_CYP2B6_6hr: CellzDirect (CLD) Gene Expression Assay for xenobiotic metabolism (CYP2B6) at 6 hours (AID 2283677).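 Also: actives raise CYP2B6 transcript above DMSO baseline so AC50 marks an inducer.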 The procedure, abridged:
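CYP2B6 transcript levels, read by chemiluminescent qNPA, were fitted for increase versus DMSO baseline; cultured human liver hepatocytes from two donor preparations were harvested 6 h after exposure to test chemicals at multiple concentrations.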

Read-out in test [18]: Cytochrome P450 3A4 (Homo sapiens) (UniProt P08684)
Kind of test: CLD_CYP3A4_24hr: CellzDirect (CLD) Gene Expression Assay for xenobiotic metabolism (CYP3A4) at 24 hours (AID 2283689). The procedure, abridged: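 CYP3A4 mRNA induction read by quantitative nuclease protection (chemiluminescence) 24 hr after dosing. Cultured human hepatocytes (two donor preparations) treated daily, vehicle 0.2% DMSO; phase-contrast morphology annotates cytotoxicity.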

Usually AC50 stands for the midpoint of the concentration-response curve, whichever way the signal moves.

Structures are written as SMILES. Results filed as inconclusive are left out. Active and inactive are the calls of the source. The calls were made as follows, unless noted: active = hit-call score of the fitted dose curve at least 0.9, where 1 is the maximum; inconclusive = response in the unintended direction; inactive = score below 0.9.

Sequence of Cytochrome P450 2C19 (Homo sapiens) (P33261 whole entry, looked up): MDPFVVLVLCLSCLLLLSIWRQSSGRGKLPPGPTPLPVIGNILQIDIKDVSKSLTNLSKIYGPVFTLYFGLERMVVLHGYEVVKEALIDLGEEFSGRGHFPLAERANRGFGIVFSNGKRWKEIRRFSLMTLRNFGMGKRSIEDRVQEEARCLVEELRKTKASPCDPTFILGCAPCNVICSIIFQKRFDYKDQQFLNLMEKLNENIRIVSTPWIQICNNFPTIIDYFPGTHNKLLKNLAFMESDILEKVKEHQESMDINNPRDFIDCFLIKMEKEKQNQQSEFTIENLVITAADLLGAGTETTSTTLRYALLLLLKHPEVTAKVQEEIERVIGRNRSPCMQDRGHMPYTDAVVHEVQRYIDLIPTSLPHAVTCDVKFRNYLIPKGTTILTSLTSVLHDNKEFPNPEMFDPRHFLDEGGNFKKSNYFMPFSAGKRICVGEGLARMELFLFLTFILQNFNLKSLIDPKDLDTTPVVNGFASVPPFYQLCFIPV
Sequence of Glyceraldehyde-3-phosphate dehydrogenase (Homo sapiens) (P04406 whole entry, looked up): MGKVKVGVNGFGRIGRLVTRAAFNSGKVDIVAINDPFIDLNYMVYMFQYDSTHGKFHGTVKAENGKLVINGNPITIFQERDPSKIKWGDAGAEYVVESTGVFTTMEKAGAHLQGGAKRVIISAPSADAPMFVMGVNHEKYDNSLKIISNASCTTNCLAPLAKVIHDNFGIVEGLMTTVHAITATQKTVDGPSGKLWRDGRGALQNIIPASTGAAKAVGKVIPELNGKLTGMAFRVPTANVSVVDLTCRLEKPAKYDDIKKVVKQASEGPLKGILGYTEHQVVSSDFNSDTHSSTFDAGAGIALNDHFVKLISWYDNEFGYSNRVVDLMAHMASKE
Sequence of Cytochrome P450 3A4 (Homo sapiens) (P08684 whole entry, looked up): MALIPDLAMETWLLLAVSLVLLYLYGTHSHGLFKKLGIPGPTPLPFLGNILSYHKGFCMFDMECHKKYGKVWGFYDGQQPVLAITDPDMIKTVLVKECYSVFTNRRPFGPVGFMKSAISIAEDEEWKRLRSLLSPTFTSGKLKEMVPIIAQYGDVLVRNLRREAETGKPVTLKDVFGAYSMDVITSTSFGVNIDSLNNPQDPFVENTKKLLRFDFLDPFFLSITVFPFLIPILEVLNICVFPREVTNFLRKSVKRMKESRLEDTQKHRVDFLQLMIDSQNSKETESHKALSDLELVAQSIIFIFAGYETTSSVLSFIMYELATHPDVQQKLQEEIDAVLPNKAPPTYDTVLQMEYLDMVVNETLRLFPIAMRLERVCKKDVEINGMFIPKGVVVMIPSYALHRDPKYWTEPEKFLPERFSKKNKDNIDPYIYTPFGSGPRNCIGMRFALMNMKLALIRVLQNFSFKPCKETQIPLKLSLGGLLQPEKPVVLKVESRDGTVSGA

Take `CCOP(=O)(NC(C)C)Oc1ccc(SC)c(C)c1` (centres undefined): the AC50 in test [1] is 50.3 µM (active); in test [3], 6.73 µM (active). For the same compound, the compound was classed as inactive in test [2], in test [4], in test [5], in [6], in [7] and in test [8].
In the case of `O=[N+]([O-])c1cc(C(F)(F)F)c(Cl)c([N+](=O)[O-])c1Nc1ncc(C(F)(F)F)cc1Cl`, the results for the AC50 in test [1] and in [3] were 0.994 µM (active) and 0.508 µM (active), respectively. The compound was classed as inactive in [2], in test [9], in [10], in test [11] and in [12].
For the compound `CC(Oc1cccc(Cl)c1)C(=O)O` (centres undefined), the outcome in test [13], in test [1], in test [9], in [10], in [3] and in [4] was inactive. Also, the result in [6], in test [7] and in test [8] was inactive.
As for `CSc1nc(NC(C)C)nc(NC(C)C)n1`, the AC50 in [1] was 132 µM (active); in test [3], 2.63 µM (active). Moreover, the compound was called inactive in test [2], in test [9], in test [14], in test [5], in test [7] and in [15].
Consider `CC(COc1ccc(Oc2ccccc2)cc1)Oc1ccccn1` (centres undefined), for which the AC50 in test [1] is 47.6 µM (active); in [2] it was 20 µM (active); in test [11], 3.97 µM (active); in test [12], 3.97 µM (active). The result in test [10], in [3] and in test [7] was inactive.
Take `CCC(=O)Nc1ccc(Cl)c(Cl)c1`: the AC50 was 61.3 µM (active) in test [1], 3.95 µM (active) in test [3] and 0.92 µM (active) in test [16]. In [10], the compound was classed as inactive.
Take `CCNc1nc(Cl)nc(NC(C)(C)C#N)n1`: the AC50 in test [17] was 3.62 µM (active); in test [16], 3.45 µM (active). Also, the compound was called inactive in test [1], in test [2], in [10], in test [3], in [5] and in test [7]. Further, the compound was called inactive in test [15].
With `CN1COCN(Cc2cnc(Cl)s2)C1=N[N+](=O)[O-]`, the compound was called inactive in test [13], in [1], in test [10], in test [3], in [18] and in test [12]. For the same compound, the compound was called inactive in test [16] and in test [8].
With `CCOC(=O)COc1cc(-c2nn(C)c(OC(F)F)c2Cl)c(F)cc1Cl`, the AC50 in [1] is 0.201 µM (active); in test [2], 3.97 µM (active); in test [18], 20 µM (active); in test [12], 4.37 µM (active); in test [16], 13.5 µM (active). Further, the result in test [9], in test [3], in test [6] and in [7] was inactive.
